Screens deposited in PubChem by Broad Institute.
Shown are actives, neighbours in structure and some others; about 4% of the full set was active somewhere.
TRPM1 prom inh = inhibitors of MITF-dependent TRPM1 promoter reporter, primary screen, cell-based, SK-MEL-5, single point, luciferase; SK-MEL-5 TRPM1 promoter luciferase, 24 h; inhibition, % at 12.5 µM; 330,000 compounds, 0.83% hits;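 active = mean inhibition across replicates of 60% or more, whatever share of single replicates reaches that level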
EWS-Fli block = EWS/Fli-driven NR0B1 reporter inhibitors, primary screen, A673 cells, NR0B1 luciferase, luminescence, MLPCN library | viability-normalised | inhibition, % at 12.6 µM | 350,000 compounds, 0.67% hits;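 active = mean inhibition of at least 50% after viability correction, with every replicate also passing that limit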;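 note: firefly luciferase signal divided by Alamar Blue viability fluorescence both relative to DMSO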
Wnt bcat act = Wnt/beta-catenin pathway activators, primary screen, cell-based, plate reader, single point; 300,000 compounds, 1.2% hits; Wnt/beta-catenin reporter cell assay, activator; AID 743398, 2014; activation, % at 9.35 µM; in the data active = activation above about 30%, passing the limit was not always enough;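 note: 0% = neutral control wells and 100% = positive control wells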
esBAF inh = Bmi1 luciferase reporter increase in mESCs, primary screen, esBAF inhibitor project, mouse ES cells, Bmi1 luciferase knock-in, single point; 350,000 compounds, 2% hits; reporter increase, % at 12.5 µM; 24 h; 100% = twice the neutral-well signal; in the data active = activation above about 40%;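 note: 0% = median of the plate's neutral control wells and 100% = double that signal; a rise in the Bmi1 reporter signal indicates esBAF inhibition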
MITF TRPM1 HTS = activators of MITF-driven TRPM1 promoter reporter, primary screen, cell-based, SK-MEL-5, luciferase, single point | SK-MEL-5 TRPM1-promoter luciferase, 24 h; % of positive control, neutral wells = 0 | activation, % at 12.5 µM | 300,000 compounds, 0.75% hits | AID 588334, 2011;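 active = mean activation of at least 80% with every replicate also reaching 80%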;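 note: 0% = neutral control wells and 100% = parthenolide positive control wells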
PAX8 inh HTS = inhibitors of PAX8-driven TPO luciferase reporter, primary screen, RMG-I cells, single concentration; AID 652154, 2013; inhibition, % at 12.6 µM; 360,000 compounds, 1.2% hits; SteadyGlo, 24 h;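 active = mean replicate inhibition at least 60% with every replicate also reaching 60%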;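 note: luciferase light reporting Pax8 driven TPO promoter activity; plate controls were median of neutral control wells for no effect and mitoxantrone controls for full effect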
* marks the source's active call; other numbers are inactive results; ? = inconclusive; . = no result shown.

SMILES	TRPM1 prom inh	EWS-Fli block	Wnt bcat act	esBAF inh	MITF TRPM1 HTS	PAX8 inh HTS
CCc1ccc(OCCNc2cc(N3CCNC(C)C3)ccc2[N+](=O)[O-])cc1 (centres undefined)	78.6*	32.3	-13.3	-2.2	-78.2	17.6
CC(O)(c1ccccc1)c1nc(-c2cc3ccccc3o2)cs1 (centres undefined)	.	-54.2	1.6	49.3*	.	-58.1
O=C(NCCCN1CCOCC1)C(=O)N/N=C/c1c(Cl)cccc1Cl	-0.2	4.2	-1.8	.	2.2	-5.9
O=C(Nc1ccc(N2CCOCC2)cc1)c1ccncc1	-8.6	.	3.5	17.0	12.0	.
C[C@H](CO)N1C[C@H](C)[C@H](CN(C)C(=O)C2CCCCC2)OCc2cn(nn2)CCCC1=O	.	-4.4	.	-5.6	.	.
CCC(=O)N1CCCCN2[C@H](C1)[C@H](c1ccc(C#Cc3ccccc3F)cc1)[C@@H]2CO	.	22.0	.	-1.2	.	19.4
O=C(O)C1C2CCCCC2=C2CCCCC2C1C(=O)Nc1nccs1 (centres undefined)	2.2	2.7	-0.7	.	-4.8	19.7
Cc1cccc2c3c([nH]c12)[C@H]1CCC(=O)N1CC3	.	12.7	.	.	.	11.4
C[C@@H]1CN([C@H](C)CO)S(=O)(=O)c2ccc(C#CC3CC3)cc2O[C@H]1CN(C)Cc1cncnc1	.	14.4	.	.	.	.
CCC(=O)N1CC(=O)N2[C@H](CO)[C@H](c3ccc(C#CC4CCCC4)cc3)[C@@H]2C1	.	-9.6	.	.	.	-5.0
O=C(NCCCN1CCOCC1)C(=O)N/N=C/c1c2ccccc2cc2ccccc12	20.6	.	-16.3	.	-21.4	71.9*
Cn1sc(NC(=O)c2ccc(Cl)cc2)nc1=O	-29.3	.	21.3	46.2*	.	-100.8
S=C(Nc1ccccc1)Nc1ccc(OCc2ccc(Cl)cc2Cl)cc1	82.4*	.	.	-74.9	.	.
CC(C)(C)c1ccc(/C=N/NC(=O)C2CCCC2)cc1	-33.9	.	3.1	55.5*	32.3	-109.2
COc1ccc(-c2ccc([C@H]3[C@@H](C#N)N(C(=O)NC(C)C)[C@H]3CO)cc2)cc1	.	8.1	.	5.5	.	12.7
COC(=O)[C@@H]1Cc2c([nH]c3ccccc23)C(C)(C)N1C(=O)CCl	28.1	57.9*	-0.7	3.5	-24.4	112.0*
Cc1ccn2cc(-c3cccc(S(=O)(=O)N4CCCC4)c3)nc2c1	-9.0	.	2.3	46.8*	6.8	-40.3
CC(C)[n+]1ccn(C2=C([O-])c3ccccc3C(=O)/C2=N\S(=O)(=O)c2ccccc2)c1	54.9	19.1	1.6	.	.	30.5
CC(C)[C@H](C)NC(=O)N(C)C[C@@H]1OCc2ccccc2-c2c(n(C)c3ccccc23)C(=O)N([C@H](C)CO)C[C@H]1C	.	5.4	.	9.3	.	.
CCCCCCCn1c2c(c(=N)c3ccccc31)CCC2	85.8*	58.1*	-5.5	.	-85.5	100.4*
COc1cc(OC)c2c(-c3ccccc3)cc(C3CCCCC3)nc2c1	-4.2	11.7	2.3	-10.3	7.4	9.5
COc1cccc(N(C(=O)CCl)C(C(=O)NCCc2ccccc2)c2cccs2)c1 (centres undefined)	88.5*	.	-2.9	14.9	-88.8	.
CC(C)(O)C#Cc1ccc(C(=O)NC2CCCCC2)s1	-52.3	-47.8	7.0	.	47.9	-79.6
CNS(=O)(=O)c1ccc(NCC2COc3ccccc3O2)c([N+](=O)[O-])c1 (centres undefined)	-12.1	.	.	43.9*	14.9	-7.9
COc1cc(/C=N/NC(=O)c2cc(C)oc2C)ccc1O	17.5	14.5	1.3	-1.5	-17.2	-14.7
SMILES	TRPM1 prom inh	EWS-Fli block	Wnt bcat act	esBAF inh	MITF TRPM1 HTS	PAX8 inh HTS
CC(C)Cc1nnc(NC(=O)CCC(=O)Nc2ccc(Cl)cc2)s1	-15.5	.	-3.0	.	11.4	-8.9
COc1ccc(-c2nsc3c(N4CCCCC4)ncnc23)cc1	64.7*	.	-21.7	-76.9	.	75.5*
CN(C)c1ccc(C(=O)c2ccc(O)cc2O)cc1	-56.0	.	14.3	55.0*	47.0	.
CC(C)C#Cc1cnc2c(c1)C(=O)N([C@H](C)CO)C[C@@H](C)[C@H](CN(C)C(=O)c1cccnc1)O2	.	-10.0	.	7.3	.	8.2
C/C=C/c1cnc2c(c1)C(=O)N([C@@H](C)CO)C[C@H](C)[C@@H](CN(C)Cc1cncnc1)O2	.	-6.2	.	-6.6	.	.
COc1ccccc1S(=O)(=O)N[C@@H]1CC[C@@H](CCNC(=O)C2CC2)O[C@@H]1CO	.	2.9	.	-0.7	.	-6.3
Cc1ccccc1C(=O)N/N=C/c1cccc2ccccc12	-33.9	-82.1	3.9	?	37.6	-56.4
C[C@@H]1CN([C@H](C)CO)C(=O)c2cc(NS(=O)(=O)c3ccc(Cl)cc3)ccc2O[C@@H](C)CCCCO[C@H]1CN(C)C(=O)Nc1ccc(C(F)(F)F)cc1	.	32.7	.	-15.7	.	101.6*
COC(=O)[C@@H]1[C@@H](CO)[C@@H]2Cn3c(ccc(-c4ccccc4OC)c3=O)[C@@H]2N1C(=O)c1cccnc1	.	0.8	.	-1.4	.	-3.4
C[C@H](CO)N1C[C@H](C)[C@@H](CN(C)Cc2ccc(-c3ccccc3)cc2)Oc2ccc(NC(=O)C3CC3)cc2CC1=O	.	-4.2	.	-0.9	.	104.4*
CN(C)C(/C=C/Nc1ccc(Br)cc1)=C(C#N)C#N	18.6	-6.8	2.2	.	-19.0	17.0
N/C(=N\OC(=O)c1ccc(Br)o1)c1ccccn1	-2.4	10.9	7.6	6.2	0.9	-11.5
CCOC(=O)N1CCN(C(=O)c2cc(COc3cccc(C(F)(F)F)c3)on2)CC1	-50.4	-90.4	20.7	.	38.2	-176.8
O=C(c1ccc(C(F)(F)F)cc1)n1ccc(-c2cccs2)n1	0.7	-11.0	41.9*	.	-1.6	9.7
CN(C)S(=O)(=O)Oc1cccc(C(=O)Nc2ccccc2Cl)c1	-63.3	.	13.8	72.1*	.	-161.3
CC(=O)Nc1ccc2nc(C3CC3)n(Cc3ccc(Cl)cc3)c(=O)c2c1	-34.0	-90.0	-2.2	74.9*	42.9	-120.2
COc1cccc(OC)c1-c1nn2c(-c3ccco3)nnc2s1	-20.5	.	.	54.3*	.	.
Cc1ccc(NC(=O)c2onc(C)c2Cl)cc1	-22.2	-89.6	0.7	2.2	22.5	-86.5
COc1ccc(C=NNC(=O)c2cc(C)oc2C)cc1O	-38.2	-12.9	-3.1	65.7*	35.2	-2.2
